Assay outcomes: PubChem BioAssay, several laboratories
Hits are enriched below; roughly 2.2% of the tested compounds scored in any of these assays.
CHO-K1 Ca antag: counter-screen for M1 antagonists: effect in parental CHO-K1 cells; inhibition, % at 3 µM; actives 0.6% (n = 360,000); ATP-induced calcium, Fluo-8 fluorescence;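 active = inhibition above a per-plate cutoff, the plate's mean sample inhibition plus 3 SD, cut at about 24% in these data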;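 also: 0% = DMSO plus EC80 ATP and 100% = DMSO alone without ATP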
M1 PAM parental: M1 PAM counterscreen hit in parental CHO-K1 cells; ATP EC20, Fluo-8 calcium fluorescence; 0% at ATP EC20, 100% at ATP max; activation, % at 3 µM; actives 0.02% (n = 360,000); AID 602247;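 active = activation above the run cutoff, the mean activation of all test compounds plus 3 SD, cut at about 40% in these data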;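 also: peak over basal fluorescence ratio in a 140 s read after ATP addition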
ANO1 activ: activators or potentiators of mouse TMEM16A chloride channel; HEK293 TMEM16A/YFP-H148Q/I152L, iodide quench fluorescence; hits give low values; B-score at 10 µM; actives 0.3% (n = 340,000);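 active = fluorescence-ratio B-score plate-corrected deviation score at least 3 library SD below zero, with starting fluorescence score within 5 deviations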;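 also: channel opened by trigger with iodide after compound preincubation; score built on the fluorescence ratio of max minus min over baseline; more negative score means more quench and so TMEM16A activation or potentiation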
NTR1 ag: activates human neurotensin receptor 1; P30989; NTR1-U2OS beta-arrestin-GFP spot imaging, agonist mode; activation, % at 20 µM; actives 0.17% (n = 330,000); AID 493036;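 active = activation at or above 40% of the spot to cytoplasm intensity ratio, with at least 20 cells analyzed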;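 also: 0% = DMSO without peptide and 100% = 100 nM NTR1 peptide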
CHO-K1 Ca ag: nonselective activator or artifact in parental CHO-K1 cells; activation, % at 3 µM; actives 0.48% (n = 360,000); Fluo-8 calcium fluorescence; scaled to maximal ATP response, vehicle zero; AID 602248; in the data active = activation above about 15%;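 also: untransfected CHO-K1 host cells lacking M1 receptor as counterscreen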
TMEM16A inh: mouse TMEM16A channel inhibition, primary screen; Q8BHY3; HEK293 TMEM16A/YFP iodide influx fluorescence, ionomycin; normalized B-score (activity score, 25-100; higher = stronger inhibition) at 10 µM; actives 1.2% (n = 310,000); AID 588511;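 active = ratio plate-corrected score three or more library SD toward inhibition, starting fluorescence score within five deviations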;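 also: score derived from kinetic fluorescence span divided by baseline fluorescence per well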
TMEM16A reconf: TMEM16A (mouse) chloride channel inhibition, re-confirmation | inhibition, % at 10 µM | shares compounds with TMEM16A inh | actives 39% (n = 2,300) | HEK293 TMEM16A/YFP-H148Q, iodide quench fluorescence; ionomycin added to raise cell calcium;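 active = mean duplicate percent inhibition, scaled so buffer wells are 0 and the reference blocker 100, over three buffer SD above buffer mean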
HEK293 Ca mobil: calcium mobilization counter-screen hit for TMEM16A inhibitor series; shares compounds with TMEM16A inh; TMEM16A/YFP HEK293, Fluo4 calcium mobilization; calcium response (% of ionomycin), % at 10 µM; actives 2% (n = 2,300);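 active = duplicate-averaged calcium signal over 20% of the ionomycin maximum, relative to buffer baseline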;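 also: each well's signal is peak minus trough fluorescence divided by its pre-addition baseline; 0% = buffer wells and 100% = ionomycin wells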
YFP-HEK293 quench: acts in parental YFP-HEK293 cells lacking TMEM16A, counter-screen; shares compounds with TMEM16A inh; iodide YFP quench, ionomycin; YFP ratio F(max-min)/F0 at 10 µM; 2,300 tested, under 10 active; AID 652233;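 active = yellow fluorescent protein signal ratio exceeding the buffer control mean by over 5 SD of those controls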;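 also: ratio is mean of duplicate wells from kinetic YFP trace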
ClC-1 rat inh: selectivity of TMEM16A inhibitors: inhibition of rat ClC-1 chloride channel | shares compounds with TMEM16A inh | CHO ClC-1-YFP, iodide influx fluorescence quench; iodide control reads 0, buffer control 100 | ratio percent, % at 10 µM | 2,300 tested, under 10 active | AID 652236;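 active = duplicate-mean ratio percent above the mean of iodide-only control wells, which defines zero, plus 5 of their SD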;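 also: higher percent means stronger block of ClC-1 iodide influx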
Starred values were filed as active, the others as inactive; i = inactive; x = no result shown.

SMILES	CHO-K1 Ca antag	M1 PAM parental	ANO1 activ	NTR1 ag	CHO-K1 Ca ag	TMEM16A inh	TMEM16A reconf	HEK293 Ca mobil	YFP-HEK293 quench	ClC-1 rat inh
CCCCCN1C(=O)c2cc(OC)ccc2[C@@]2(C(=O)OCC)Cc3cc(Cl)ccc3[C@@H]12	-2	13	x	x	3	x	x	x	x	x
CSCCC(c1nnnn1-c1ccc2c(c1)OCCO2)N1CCC(n2c(=O)[nH]c3ccccc32)CC1 (stereo not drawn)	6	18	x	x	4	x	x	x	x	x
O=C(Nc1ccc(C(F)(F)F)cc1)c1cccn(Cc2ccc3c(c2)OC(F)(F)O3)c1=O	-1	12	i	20	0	25*	i	i	-0.99	-12
O=[N+]([O-])c1ccc(N2CCCC(C(F)(F)F)C2)c2ccncc12 (stereo not drawn)	-12	3	i	11	6	100*	20%*	i	-0.88	-24
O=c1[nH]c(=O)n(CCC2=CCCCC2)c(O)c1C=NC1CCN(Cc2ccccc2)CC1	-10	21	i	5	1	25*	i	i	-0.96	-7
